Assay [1] is described as follows: AP1 Signaling Pathway (AID 357). Note: % is set by controls: 0 for no effect and ±100 for the full control effect. To be noted: ME-180 (cervical carcinoma) AP-1-bla reporter, EGF-induced, beta-lactamase ratio, 5 h; at 17.2 µM (top of the series) unless noted. The procedure, abridged: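 Read-out was the 460nm/530nm emission ratio (excitation 405nm) after CCF4 loading for 2.5 hours at room temperature. Cells carried an AP-1-driven beta-lactamase reporter, were stimulated with EC50 EGF plus compound for 5 hours, and AC50 values came from titrations.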

Assay [2] has as its target Cytochrome P450 1A2 (Homo sapiens) (UniProt P05177). Kind of assay: p450-cyp1a2 (AID 410; calls by dose curve;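 note: -100% = full effect of reference inhibitor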). The procedure, abridged: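 Human CYP1A2 (20nM) demethylated Luciferin-ME at its Km (100uM) in 100mM KPO4. After 10 min compound preincubation, NADPH regeneration ran the reaction 60 min at room temperature. Luciferin was read by luminescence, normalized to 57 uM furafylline.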
Assay [3] in a line: NFAT Signaling Pathway (AID 444).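 Note: carbachol stimulus at about its EC50 of 1 µM final; % is set by controls: 0 for no effect and ±100 for the full control effect.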 To be noted: Jurkat NFAT-bla M1, carbachol, beta-lactamase ratio, 5 h; at 17.2 µM (top of the series) unless noted. The procedure, abridged:
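Read-out: CCF4 FRET ratio (460 nm/530 nm) after 1 h RT dye loading, used for %activity and AC50 from titration series. Cells: Jurkat NFAT-β-lactamase/M1 line, treated with compound plus 1 uM carbachol for 5 h, 37 °C.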

A short description of assay [4]: Stat Signaling Pathway (AID 446).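 Note: ME-180 cervical cancer cells given 40 pM IL-6 alongside compound; SIE-controlled beta-lactamase reporter measured as 460/530 nm FRET emission ratio; % is set by controls: 0 for no effect and ±100 for the full control effect.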 The procedure, abridged:
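IL-6/STAT signaling read in ME-180 cells via an SIE beta-lactamase reporter. Stimulus was 40 pM IL-6 (its AC50) for 5 hrs, so both activation and inhibition register.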

Assay [5] concerns the target Glucocorticoid receptor (Homo sapiens) (UniProt P04150). Kind of assay: GR-GFP Redistribution (AID 450;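 active = compounds whose dose series gives a full or clear partial fitted curve of increased nuclear translocation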; note: potency is the fitted concentration of half-maximal effect). Conditions: U2OS GR-GFP nuclear translocation, laser cytometry, 2 h.
For assay [6] the target is unchanged. Kind of assay: GR-EFC Redistribution (AID 451; calls by dose curve; note: potency is the fitted concentration of half-maximal effect). Conditions: CHO-K1 GR-EFC translocation, beta-gal luminescence, 2 h. The procedure, abridged:
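Translocation of GR-ED fusion to nuclear EA restores b-gal, read by luminescence after 1 h room-temperature detection. Engineered CHO-K1 biosensor cells, 1,000/well, exposed 2 h at 37 C to titrations up to 46 uM final.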

For assay [7], the target named is 3',5'-cyclic-AMP phosphodiesterase 4B (Homo sapiens) (UniProt Q07343). Kind of assay: qHTS Assay for Inhibitors of PDE-IV (AID 607; active = well fitted activation curve with a large enough effect in the main read-out, with a control signal flat, not every such curve was filed as active; note: % of control where 0% means no effect). The method in brief:
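Live HEK293 cells with a modified cyclic nucleotide-gated (CNG) channel report intracellular cAMP via membrane-potential dye fluorescence (ex 535/em 590 nm). Endogenous PDE-IV was targeted. Compounds were tested at up to 22.9 uM final; RO 20-1724 100 uM served as control.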
(In qHTS, concentration-response curves come from the screen itself.)

Assay [8] concerns the target Cytochrome P450 2C9 (Homo sapiens) (UniProt P11712). Kind of assay: qHTS Assay for Inhibitors and Substrates of Cytochrome P450 2C9 (AID 883; active = well fitted curve in the direction sought with a large enough effect; an effect the other way counts as inactive or inconclusive; note: % is set by controls: 0 for no effect and ±100 for the full control effect; nearly all actives have a fitted effect of over 60% in size). The method in brief:
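Turnover of Luciferin-H (100uM, KM) by 10nM human CYP2C9 was measured over 60 min at 37C with NADPH regeneration; inhibitors and some substrates reduce luminescence. Data normalized to sulphaphenazole 57uM.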

The target in assay [9] is Cytochrome P450 2D6 (Homo sapiens) (UniProt P10635). Kind of assay: qHTS Assay for Inhibitors and Substrates of Cytochrome P450 2D6 (AID 891; active = well fitted curve in the direction sought with a large enough effect; an effect the other way counts as inactive or inconclusive;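 note: luciferin methyl ether substrate demethylated by CYP2D6 with NADPH regeneration; % is set by controls: 0 for no effect and ±100 for the full control effect; nearly all actives have a fitted effect of over 60% in size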). The procedure, abridged:
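Human CYP2D6 (5 nM) with 30 uM Luciferin-ME EGE (at Km) in 100 mM KPO4, compound preincubated 10 min, then NADPH regeneration system for 60 min at room temperature. Luciferin read by luminescence; normalized to 1.43 uM quinidine.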

Assay [10] concerns the target Cytochrome P450 2C19 (Homo sapiens) (UniProt P33261). Kind of assay: qHTS Assay for Inhibitors and Substrates of Cytochrome P450 2C19 (AID 899; active = well fitted curve in the direction sought with a large enough effect; an effect the other way counts as inactive or inconclusive; note: % is set by controls: 0 for no effect and ±100 for the full control effect; nearly all actives have a fitted effect of over 60% in size). The method in brief:
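Reactions contain 5nM enzyme, 10uM Luciferin-H EGE (KM) and 50mM KPO4; compound preincubates 10 min at 37C, NADPH regeneration starts turnover for 60 min. Luminescence after detection reagent gives activity.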

The target of assay [11] is Mitogen-activated protein kinase 10 (Mus musculus) (UniProt Q61831). Kind of assay: JNK3 AlphaScreen Assay (AID 530).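 Note: kinase came from lysate of stimulated human HepG2 cells; signal reports phosphorylation of biotinylated GST-cJun 1-79 at Ser73 with 10 µM ATP; % is set by controls: 0 for no effect and ±100 for the full control effect.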 The procedure, abridged:
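Room-temperature AlphaScreen kinase assay; pre-activated HepG2 lysate as JNK3 source, biotin-GST-cJun(1-79) substrate, 10 uM ATP, compound 15 min preincubation.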
A general note: Alpha assays give light when donor and acceptor beads are brought close together.

In assay [12] the target is Guanine nucleotide-binding protein G(i) subunit alpha-1 (Homo sapiens) (UniProt P63096). Kind of assay: qHTS Assay for Inhibitors of RGS12 GoLoco Motif Activity (Green Fluorophore) (AID 879; active = well fitted curve in the direction sought with a large enough effect; an effect the other way counts as inactive or inconclusive;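 note: 0% = labeled peptide with Gαi1 and full inhibition = labeled peptide alone without protein; negative values mean loss of peptide binding seen as reduced polarization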). The method in brief: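 Fluorescence polarization assay: 50 nM Gαi1 with 10 nM FITC-labeled RGS12 GoLoco peptide in 10 mM Tris pH 7.5, 150 mM NaCl, 0.1 mM GDP, 0.05% NP40, 10 min at room temperature with compound.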

Assay [13] in a line: qHTS Assay for Identification of Small Molecule Antagonists for NFkB Signaling Pathway (AID 895; active = well fitted inhibition curve with a large enough effect in the signal ratio, with a control signal flat, not every such curve was filed as active; the % refers to the signal ratio; note: potency is the fitted concentration of half-maximal effect). The procedure, abridged: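 Beta-lactamase reporter read-out (460 and 530 nm emission ratio, 405 nm excitation, 2 hrs substrate loading RT) after 5 hr stimulation with 10 pM TNF alpha in compound-treated NFkB-bla ME-180 cells in low-serum medium.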
Assay [14] can be described thus: qHTS Assay for Identification of Small Molecule Antagonists for Thrombopoietin (TPO) Signaling Pathway (AID 918; active = well fitted curve in the direction sought with a large enough effect; an effect the other way counts as inactive or inconclusive; note: potency is the fitted concentration of half-maximal effect; nearly all actives have a fitted effect of over 60% in size). Conditions: TPO-dependent cell signaling reporter, antagonist mode. The procedure, abridged:
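Murine Ba/F3 cells stably expressing human TPO receptor and a Glycoprotein IIb promoter–luciferase reporter were IL-3-starved overnight, treated with compounds plus TPO (26 pM final, its EC50) for 24 hrs at 37 C, then read by luminescence.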

Assay [15] addresses Muscarinic acetylcholine receptor M1 (Rattus norvegicus) (UniProt P08482). Kind of assay: qHTS Assay for Antagonists of Acetylcholine Muscarinic M1 Receptor: Kinetic Measurement of Intracellular Calcium Response (AID 943; active = well fitted curve in the direction sought with a large enough effect; an effect the other way counts as inactive or inconclusive;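 note: Fluo-4 calcium signal as peak divided by basal fluorescence over 4 min; nearly all actives have a fitted effect of over 75% in size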). The method in brief:
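CHO cells stably expressing rat M1 were loaded with no-wash Fluo-4 dye for 1 h at 37C, pre-incubated 10 min with compound, then challenged with EC80 carbachol (100 nM final); kinetic calcium read 4 min, peak/basal ratio.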

Assay [16] has the same target. Kind of assay: qHTS Assay for Antagonists of Acetylcholine Muscarinic M1 Receptor: Measurement of IP-One Response (AID 944; active = well fitted curve in the direction sought with a large enough effect; an effect the other way counts as inactive or inconclusive; note: nearly all actives have a fitted effect of over 75% in size). The procedure, abridged:
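CHO cells expressing rat M1 receptor, recovered overnight, were pre-incubated 10 min with compound, then stimulated 30 min with carbachol at EC80 (200 nM) in LiCl-containing buffer, pH 7.4. IP1 accumulation was read by HTRF (620/665 nm).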

For assay [17], the target named is Pyruvate kinase (Leishmania mexicana) (UniProt Q27686). Kind of assay: qHTS Validation Assay for Inhibitors of Leishmania Mexicana Pyruvate Kinase (AID 945; active = well fitted curve in the direction sought with a large enough effect; an effect the other way counts as inactive or inconclusive;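 note: 0% = DMSO only neutral control wells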). The procedure, abridged:
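Luminescent ATP detection (PKLight) after a 1 h room-temperature reaction of 0.2 nM LmPYK E451W mutant with 0.5 mM PEP and 0.1 mM ADP at pH 7.2. Activity is normalized to DMSO-only control wells.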

Assay [18] addresses Pyruvate kinase PKM (Homo sapiens) (UniProt P14618). Kind of assay: qHTS Assay for Activators of Human Muscle Pyruvate Kinase (AID 954; active = well fitted curve in the direction sought with a large enough effect, not every such curve was filed as active;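 note: 0% = uninhibited enzyme and -100% = no enzyme or full thiadiazolimine inhibition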). The method in brief:
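Enzyme was run at intermediate activity so both inhibitors and activators could be detected. ATP formed from ADP and PEP by 0.1 nM human PKM2 during a 1 h room-temperature incubation was quantified by coupled luciferase luminescence.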

In assay [19] the target is Alpha-galactosidase A (Homo sapiens) (UniProt P06280). Kind of assay: Counterscreen for Glucocerebrosidase Inhibitors: qHTS Assay for Human alpha-Galactosidase at pH 4.5 (AID 992; active = well fitted curve in the direction sought with a large enough effect; an effect the other way counts as inactive or inconclusive; note: 0% is about no effect). The procedure, abridged: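 Read-out is 4-methylumbelliferone fluorescence (365 nm excitation, 440 nm emission) after a pH 10 NaOH/glycine stop. Reactions held 2 nM enzyme and 80 uM substrate at pH 4.5 for 20 min at room temperature.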
Alpha-galactosidase A (Homo sapiens), sequence (P06280 whole entry, looked up): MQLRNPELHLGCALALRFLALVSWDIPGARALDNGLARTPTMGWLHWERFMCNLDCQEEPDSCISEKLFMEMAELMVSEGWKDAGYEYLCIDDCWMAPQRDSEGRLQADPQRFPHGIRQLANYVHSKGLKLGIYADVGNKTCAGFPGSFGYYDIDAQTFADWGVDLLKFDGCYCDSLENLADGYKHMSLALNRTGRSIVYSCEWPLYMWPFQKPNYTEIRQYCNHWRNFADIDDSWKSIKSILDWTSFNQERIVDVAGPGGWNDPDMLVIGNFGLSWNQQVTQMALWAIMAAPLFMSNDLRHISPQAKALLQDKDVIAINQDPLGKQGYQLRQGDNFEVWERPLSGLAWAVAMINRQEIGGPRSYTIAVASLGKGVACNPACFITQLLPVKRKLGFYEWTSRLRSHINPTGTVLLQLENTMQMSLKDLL

Assay [20] addresses alpha-glucosidase (Oryza sativa, rice) (UniProt Q653V4). Kind of assay: Counterscreen for Glucocerebrosidase Inhibitors: qHTS Assay for Rice alpha-Glucosidase at pH 5.0 (AID 997; active = well fitted curve in the direction sought with a large enough effect; an effect the other way counts as inactive or inconclusive;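 note: 0% = full activity with enzyme and -100% = basal without enzyme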). The method in brief: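 Rice alpha-glucosidase (4 nM final) with 400 uM 4-methylumbelliferyl-alpha-D-glucopyranoside in citrate buffer pH 5.0, 20 min at room temperature, stopped at pH 10; fluorescence 365/440 nm, compounds 0.7 nM–77 uM, AC50 from Hill fits.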

In assay [21] the target is Alpha-galactosidase (Coffea arabica) (UniProt Q42656). Kind of assay: Counterscreen for Glucocerebrosidase Inhibitors: qHTS Assay for Coffee Bean alpha-Galactosidase at pH 5.9 (AID 998; active = well fitted curve in the direction sought with a large enough effect; an effect the other way counts as inactive or inconclusive;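 note: plate controls were uninhibited enzyme for no effect and no-enzyme basal signal for full effect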). The method in brief:
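Compounds were titrated from 0.7 nM to 77 uM against green coffee bean alpha-galactosidase (2 nM) using 80 uM fluorogenic 4-methylumbelliferyl substrate. After 20 min at room temperature, reactions were stopped at pH 10 and read by fluorescence.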
(In general: The purpose of a counterscreen is to sort out artefacts and off-target activity.)

Unmarked numbers belong to inactive results. Inconclusive results are not listed. Active and inactive are the calls of the source. Unless noted, calls come from the whole dose curve; as a rule, active = well fitted curve in either direction with a large enough effect (not every such curve was filed as active); inconclusive = small, poorly fitted or top-dose-only effect, or another doubt; inactive = flat fitted curve, though single readings scatter.

Glucocorticoid receptor (Homo sapiens), sequence (P04150 whole entry, looked up): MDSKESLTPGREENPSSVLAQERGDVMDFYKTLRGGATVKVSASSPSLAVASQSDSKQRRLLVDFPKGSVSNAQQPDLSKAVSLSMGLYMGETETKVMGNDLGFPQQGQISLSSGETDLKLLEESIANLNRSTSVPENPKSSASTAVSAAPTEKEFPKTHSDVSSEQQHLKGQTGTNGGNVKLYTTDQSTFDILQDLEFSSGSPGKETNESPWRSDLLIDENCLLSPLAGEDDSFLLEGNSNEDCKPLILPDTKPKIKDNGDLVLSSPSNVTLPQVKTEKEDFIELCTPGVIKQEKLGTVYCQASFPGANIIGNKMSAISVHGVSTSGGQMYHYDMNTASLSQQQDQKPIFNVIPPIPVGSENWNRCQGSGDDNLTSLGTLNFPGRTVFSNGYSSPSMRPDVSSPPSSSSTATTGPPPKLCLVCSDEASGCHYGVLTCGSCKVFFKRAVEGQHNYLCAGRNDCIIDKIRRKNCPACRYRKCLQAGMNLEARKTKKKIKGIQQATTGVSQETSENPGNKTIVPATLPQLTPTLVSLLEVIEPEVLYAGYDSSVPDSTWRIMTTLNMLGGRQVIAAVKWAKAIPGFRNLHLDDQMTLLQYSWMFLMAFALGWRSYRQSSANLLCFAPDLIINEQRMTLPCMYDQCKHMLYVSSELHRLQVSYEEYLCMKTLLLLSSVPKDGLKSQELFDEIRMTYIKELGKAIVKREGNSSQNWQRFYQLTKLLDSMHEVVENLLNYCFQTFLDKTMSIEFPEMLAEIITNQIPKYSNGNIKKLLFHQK
Cytochrome P450 2C19 (Homo sapiens), sequence (P33261 whole entry, looked up): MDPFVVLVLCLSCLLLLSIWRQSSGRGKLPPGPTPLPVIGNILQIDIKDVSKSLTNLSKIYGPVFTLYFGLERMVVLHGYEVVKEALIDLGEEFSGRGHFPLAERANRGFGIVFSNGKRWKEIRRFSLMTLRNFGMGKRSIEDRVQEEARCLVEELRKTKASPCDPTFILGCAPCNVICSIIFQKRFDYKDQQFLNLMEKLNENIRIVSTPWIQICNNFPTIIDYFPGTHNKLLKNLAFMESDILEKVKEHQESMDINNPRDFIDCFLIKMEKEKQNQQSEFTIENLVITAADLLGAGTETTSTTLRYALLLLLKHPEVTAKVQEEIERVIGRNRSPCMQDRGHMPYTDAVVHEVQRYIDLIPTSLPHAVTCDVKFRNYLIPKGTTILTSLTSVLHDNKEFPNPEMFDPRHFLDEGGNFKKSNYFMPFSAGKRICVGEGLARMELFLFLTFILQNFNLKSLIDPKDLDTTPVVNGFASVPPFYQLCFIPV
3',5'-cyclic-AMP phosphodiesterase 4B (Homo sapiens), sequence (Q07343 whole entry, looked up): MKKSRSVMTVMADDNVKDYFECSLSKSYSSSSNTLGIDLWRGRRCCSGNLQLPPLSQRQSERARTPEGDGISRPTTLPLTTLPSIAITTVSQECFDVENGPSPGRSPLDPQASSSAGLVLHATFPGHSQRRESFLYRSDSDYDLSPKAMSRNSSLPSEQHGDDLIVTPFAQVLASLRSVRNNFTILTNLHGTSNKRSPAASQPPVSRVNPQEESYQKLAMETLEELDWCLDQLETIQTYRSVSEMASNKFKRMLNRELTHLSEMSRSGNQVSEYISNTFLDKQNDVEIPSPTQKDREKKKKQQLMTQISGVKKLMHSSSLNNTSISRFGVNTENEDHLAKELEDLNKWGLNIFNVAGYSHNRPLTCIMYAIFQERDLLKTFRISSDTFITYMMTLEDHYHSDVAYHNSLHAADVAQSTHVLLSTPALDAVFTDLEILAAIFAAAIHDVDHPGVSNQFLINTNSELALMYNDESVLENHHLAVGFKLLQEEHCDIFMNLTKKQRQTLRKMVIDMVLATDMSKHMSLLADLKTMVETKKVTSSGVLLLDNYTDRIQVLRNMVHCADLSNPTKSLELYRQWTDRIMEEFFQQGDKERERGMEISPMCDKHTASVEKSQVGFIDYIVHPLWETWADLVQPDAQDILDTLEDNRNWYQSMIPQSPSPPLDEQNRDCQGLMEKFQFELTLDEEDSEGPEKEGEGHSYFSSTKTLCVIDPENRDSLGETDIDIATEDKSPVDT
Cytochrome P450 1A2 (Homo sapiens), sequence (P05177 whole entry, looked up): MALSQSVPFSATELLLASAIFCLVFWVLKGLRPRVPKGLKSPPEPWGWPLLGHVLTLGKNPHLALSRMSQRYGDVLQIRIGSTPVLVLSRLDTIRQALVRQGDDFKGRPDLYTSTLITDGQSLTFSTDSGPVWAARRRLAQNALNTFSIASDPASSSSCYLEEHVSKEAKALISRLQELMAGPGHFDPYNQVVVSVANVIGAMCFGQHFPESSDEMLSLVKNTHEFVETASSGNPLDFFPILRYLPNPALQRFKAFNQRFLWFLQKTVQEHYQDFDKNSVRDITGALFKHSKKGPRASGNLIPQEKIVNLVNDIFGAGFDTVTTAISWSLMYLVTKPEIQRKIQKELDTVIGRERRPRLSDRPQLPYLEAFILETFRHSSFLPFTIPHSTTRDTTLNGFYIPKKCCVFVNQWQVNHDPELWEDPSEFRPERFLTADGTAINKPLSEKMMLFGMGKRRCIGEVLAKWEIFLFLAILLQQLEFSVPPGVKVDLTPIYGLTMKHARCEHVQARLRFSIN
Cytochrome P450 2C9 (Homo sapiens), sequence (P11712 whole entry, looked up): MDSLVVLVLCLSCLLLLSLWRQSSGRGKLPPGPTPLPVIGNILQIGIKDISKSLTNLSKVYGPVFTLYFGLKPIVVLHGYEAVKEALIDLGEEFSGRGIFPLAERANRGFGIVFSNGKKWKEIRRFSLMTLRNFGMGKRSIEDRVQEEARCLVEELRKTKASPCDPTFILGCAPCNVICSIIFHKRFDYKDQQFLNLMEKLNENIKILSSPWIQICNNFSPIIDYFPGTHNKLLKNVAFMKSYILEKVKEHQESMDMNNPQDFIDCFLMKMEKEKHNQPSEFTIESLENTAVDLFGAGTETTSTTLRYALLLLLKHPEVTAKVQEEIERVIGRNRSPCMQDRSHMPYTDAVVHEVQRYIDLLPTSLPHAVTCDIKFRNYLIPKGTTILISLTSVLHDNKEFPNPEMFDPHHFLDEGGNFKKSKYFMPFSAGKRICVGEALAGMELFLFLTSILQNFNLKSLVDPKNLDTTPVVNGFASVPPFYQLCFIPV
Cytochrome P450 2D6 (Homo sapiens), sequence (P10635 whole entry, looked up): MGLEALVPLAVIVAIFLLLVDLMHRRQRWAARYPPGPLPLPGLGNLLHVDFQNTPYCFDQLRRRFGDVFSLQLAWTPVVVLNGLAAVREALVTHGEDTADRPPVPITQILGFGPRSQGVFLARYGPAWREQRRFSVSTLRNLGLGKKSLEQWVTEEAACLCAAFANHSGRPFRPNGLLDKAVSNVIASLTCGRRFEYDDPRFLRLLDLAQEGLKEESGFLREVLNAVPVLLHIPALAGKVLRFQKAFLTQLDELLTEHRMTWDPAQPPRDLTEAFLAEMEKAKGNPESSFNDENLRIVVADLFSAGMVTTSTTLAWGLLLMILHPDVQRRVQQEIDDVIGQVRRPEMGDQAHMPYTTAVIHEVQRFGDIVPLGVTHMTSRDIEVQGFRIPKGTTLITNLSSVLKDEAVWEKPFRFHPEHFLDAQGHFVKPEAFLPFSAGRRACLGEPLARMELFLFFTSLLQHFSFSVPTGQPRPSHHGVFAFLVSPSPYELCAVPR
Muscarinic acetylcholine receptor M1 (Rattus norvegicus), sequence (P08482 whole entry, looked up): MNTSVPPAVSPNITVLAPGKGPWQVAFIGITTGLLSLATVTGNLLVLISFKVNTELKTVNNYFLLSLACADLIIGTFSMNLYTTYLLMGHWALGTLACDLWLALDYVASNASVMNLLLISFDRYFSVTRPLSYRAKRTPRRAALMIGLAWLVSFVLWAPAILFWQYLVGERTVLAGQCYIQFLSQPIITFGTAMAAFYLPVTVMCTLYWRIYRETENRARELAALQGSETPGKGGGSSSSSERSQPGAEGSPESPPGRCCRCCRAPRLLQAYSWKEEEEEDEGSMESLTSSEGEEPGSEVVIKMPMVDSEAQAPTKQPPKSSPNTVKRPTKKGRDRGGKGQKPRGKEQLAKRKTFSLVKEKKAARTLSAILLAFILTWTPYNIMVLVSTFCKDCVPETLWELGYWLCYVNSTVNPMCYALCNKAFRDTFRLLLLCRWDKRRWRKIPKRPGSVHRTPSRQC
Pyruvate kinase (Leishmania mexicana), sequence (Q27686 2-499 E452W): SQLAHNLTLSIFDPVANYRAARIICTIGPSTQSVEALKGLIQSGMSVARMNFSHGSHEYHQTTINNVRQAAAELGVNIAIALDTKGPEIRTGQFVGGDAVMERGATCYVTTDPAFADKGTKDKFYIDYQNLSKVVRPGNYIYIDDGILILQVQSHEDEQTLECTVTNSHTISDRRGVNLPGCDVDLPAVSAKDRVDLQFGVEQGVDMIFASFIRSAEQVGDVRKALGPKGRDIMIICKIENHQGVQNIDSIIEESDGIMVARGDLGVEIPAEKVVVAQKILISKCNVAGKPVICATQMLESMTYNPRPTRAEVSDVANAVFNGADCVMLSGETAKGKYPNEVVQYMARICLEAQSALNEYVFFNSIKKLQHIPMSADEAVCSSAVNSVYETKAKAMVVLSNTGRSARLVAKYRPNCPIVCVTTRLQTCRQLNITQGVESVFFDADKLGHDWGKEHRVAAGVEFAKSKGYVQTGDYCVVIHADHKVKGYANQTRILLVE

As to `N[C@]1(C(=O)O)CC[C@@H](C(=O)O)C1`, the activity change, negative = inhibition in [1] was -3.05% [at 38 µM]; in [3], 7.68% [at 38 µM]. Moreover, the Potency entry in [2], in [8], in [9] and in [10] was “inactive” each time. In addition, the outcome in assay [4] and in assay [7] was inactive. Besides, the Potency in assay [5] and in assay [6] was greater than 46 µM in each case.

For `C=C(C)[C@@H]1CN[C@H](C(=O)O)[C@H]1CC(=O)O`, the activity change, negative = inhibition in assay [1] was 8.5% [at 38 µM]; in assay [3] it was 0.349% [at 38 µM]. Moreover, the Potency entry in assay [2], in assay [8], in assay [9] and in assay [10] was “inactive” each time. Besides, the Potency in [5] and in assay [6] was greater than 46 µM throughout. For the same molecule, the outcome in assay [7] was inactive.

In the case of `CN1CCc2c(c(N3CCCCC3)nc3n[nH]c(N)c23)C1`, the activity change, negative = inhibition is -3.37% in assay [1] and -4.59% in [3]. In addition, in [4], the call was inactive. Besides, in assay [5], the Potency was greater than 20.6 µM.

For the molecule `C[C@]1(C(=O)O)[C@@H]2CC[C@@H](O2)[C@@]1(C)C(=O)O`, the activity change, negative = inhibition in assay [1] is -103% [at 38 µM] (active). In addition, the Potency result in [2], in [12], in assay [10], in [15], in [16] and in [17] was “inactive” throughout. Moreover, the Potency was greater than 46 µM in assay [5], greater than 46 µM in [6], 6.31 µM (active) in [13] and 5.01 µM (active) in assay [14]. Besides, the molecule was classed as inactive in assay [11], in [7], in assay [18], in assay [19], in assay [20] and in assay [21].

Turning to `CC(C)OC(=O)c1c(N)n(Cc2ccco2)c2nc3ccccc3nc12`, the activity change, negative = inhibition in [1] was -15.7%; in assay [3] it was 17.6%. Besides, the molecule was classed as inactive in [4]. For the same molecule, the Potency in assay [5] is greater than 20.6 µM.

On to `CCCSP1(=S)NCCCO1` (configuration not stated), for which the activity change, negative = inhibition in assay [1] is 32.4%; in assay [3] it was 2.72%. For the same molecule, in assay [4], the call was inactive. Moreover, in assay [5], the Potency was greater than 20.6 µM.

For `COc1ccc(-n2c(SC)nc3ccccc3c2=O)cc1`, the activity change, negative = inhibition was 0.0474% in assay [1] and 12.3% in assay [3]. Moreover, in assay [4], the result was inactive. Also, the Potency in assay [5] was greater than 20.6 µM.

Consider `O=P(c1ccccc1)(c1ccccc1)N1CCCCC1`, for which the activity change, negative = inhibition in assay [1] was -9.35%; in [3], -3.91%. In addition, in assay [4], the outcome was inactive. Also, the Potency in assay [5] is greater than 20.6 µM.

In the case of `O=c1[nH]c(=O)n(-c2cccc(Cl)c2)c(O)c1C=NCCN1CCCCC1`, the activity change, negative = inhibition in [1] is -0.739%; in assay [3] it was -1.95%. Also, the molecule was called inactive in [4]. Also, in assay [5], the Potency is greater than 20.6 µM.

For `CCCCCCn1c(O)c(C=NCCCn2ccnc2)c(=O)[nH]c1=O`, the activity change, negative = inhibition in assay [1] was -8.92%; in assay [3] it was -9.29%. In addition, the result in [4] was inactive. Besides, in assay [5], the Potency was greater than 20.6 µM.

For the molecule `Nc1ccc(C2(c3ccc(N)cc3)CN3CCC2CC3)cc1`, the activity change, negative = inhibition in assay [1] was 7.52%; in assay [3] it was -2.19%. In assay [4], the result was inactive. Further, in assay [5], the Potency is greater than 20.6 µM.

With `COc1ccc(Cn2c(O)c(C=NCCCn3ccnc3)c(=O)[nH]c2=O)cc1`, the activity change, negative = inhibition is -15.8% in assay [1] and -15.1% in assay [3]. In addition, the outcome in assay [4] was inactive. Moreover, the Potency in assay [5] is greater than 20.6 µM.

The values above are taken from PubChem BioAssay (NCATS).
